Screens (PubChem)
Most compounds without a hit are left out; they make up all but 6.5% or so of the library.
LASV entry inh = Lassa virus entry inhibition; 300,000 compounds, 1.2% hits; Potency, µM (highest dose often 37.9 µM), for the others: at the highest dose activity change, negative = inhibition, most hits filed as inhibitors; Lassa virus pseudotype entry inhibition, cell reporter; calls by dose curve; tested in HEK293 cells; note: potency is the fitted concentration of half-maximal effect; nearly all actives have a fitted effect of over 50% in size
FMDV antiviral = foot and mouth disease virus antiviral activity; FMDV antiviral cell-based qHTS; Potency, µM (series often up to 57.9 µM), for inactives: top-dose activity change, negative = inhibition, hits mostly inhibitors; 410,000 compounds, 1.2% hits; AID 1159524; calls by dose curve; tested in HEK293T cells; note: read-out not given here; potency is the fitted concentration of half-maximal effect; nearly all actives have a fitted effect of over 45% in size
HCMV antiviral = inhibitors of human cytomegalovirus; HFF cells, HCMV-luciferase reporter, 72 h; hits give low values; activity change, negative = inhibition, % at 57.5 µM; 410,000 compounds, 4.5% hits; AID 1259415; in the data active = activity change below about -60%; inconclusive = no clear call, values can overlap the other calls; inactive = above about -39%
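Two-dose cell screen: HFF monolayers treated with compounds and infected with luciferase-expressing HCMV at 1 PFU/cell, 72 h at 37C, then lysed for luciferase measurement.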
Vaccinia mCherry = vaccinia inhibition (mCherry reporter) | 310,000 compounds, 0.63% hits | Vaccinia virus mCherry reporter infection, fluorescence | AID 720579 | Potency, µM (highest dose often 36.5 µM), for inactives: at the highest dose activity change, negative = inhibition, usual class: inhibitors; calls by dose curve; tested in A549 cells; note: potency is the fitted concentration of half-maximal effect; nearly all actives have a fitted effect of over 35% in size
Marburg entry inh = blocks Marburg virus binding to or entry into cells | Marburg virus pseudotyped entry inhibition, cell reporter | Potency, µM (top dose mostly 37.8 µM), without a hit: at the top dose activity change, negative = inhibition, actives largely listed as inhibitors | 300,000 compounds, 1.8% hits | AID 540276; calls by dose curve; tested in HEK293 cells; note: potency is the fitted concentration of half-maximal effect
Vaccinia Venus = vaccinia inhibition (Venus reporter); Vaccinia virus Venus reporter expression, fluorescence; Potency, µM (doses to about 36.5 µM), for the others: at the top dose activity change, negative = inhibition, actives largely listed as inhibitors; 330,000 compounds, 0.46% hits; calls by dose curve; tested in A549 cells; note: potency is the fitted concentration of half-maximal effect; nearly all actives have a fitted effect of over 30% in size
Starred values were filed as active, the others as inactive; [ ] = remark or other dose. % is set by controls: 0 for no effect and ±100 for the full control effect.

For Cn1cc(Cl)nc1[C@@H](O)c1ccccc1 the results were Marburg entry inh 28%.
Screening Cc1ccc(C(=O)Nc2ccon2)cc1S(=O)(=O)N1CCCCCC1 returned LASV entry inh 1%, FMDV antiviral 15%, HCMV antiviral -101* and Marburg entry inh 8%.
CC(=O)c1ccc(NC(=O)c2ccc(C)c(S(=O)(=O)N3CCOCC3)c2)cc1 was read as LASV entry inh 0%, FMDV antiviral inconclusive, HCMV antiviral -11, Vaccinia mCherry -14%, Marburg entry inh inconclusive and Vaccinia Venus -15%.
`CSc1c(CC(=O)Nc2ccc(F)cc2)n(Cc2ccccc2)c2ccccc12` gave LASV entry inh -21%, FMDV antiviral -22%, HCMV antiviral -62*, Vaccinia mCherry -14%, Marburg entry inh inconclusive and Vaccinia Venus -23%.
`CCn1c(CNC(=O)c2ccco2)nnc1SCC(=O)c1ccccc1` gave FMDV antiviral 6%, HCMV antiviral -62*, Vaccinia mCherry -1% and Vaccinia Venus -1%.
`Brc1ccc(-c2csc3ncnc(-n4nnc5ccccc54)c23)cc1` gave LASV entry inh inconclusive, FMDV antiviral inconclusive, HCMV antiviral -68*, Vaccinia mCherry -11%, Marburg entry inh 13µM* and Vaccinia Venus -23%.
Screening COc1ccc2cc(C(=O)C3CCCN(Cc4cccc(C)n4)C3)ccc2c1 (stereo not given) returned LASV entry inh inconclusive, FMDV antiviral inconclusive, HCMV antiviral -67*, Vaccinia mCherry inconclusive, Marburg entry inh 22µM* and Vaccinia Venus inconclusive.
`Cc1ccc(CNC(=O)c2ccc3c(c2)N(Cc2cccc(C)c2)C(=O)CS3)cc1` gave LASV entry inh inconclusive, FMDV antiviral 0%, HCMV antiviral -13, Vaccinia mCherry -10%, Marburg entry inh -24%[46.1 µM] and Vaccinia Venus -3%.
O=C(Nc1nc2ccccc2[nH]1)c1ccc(OC(F)F)cc1 was read as LASV entry inh inconclusive, FMDV antiviral 13µM*, HCMV antiviral 33, Vaccinia mCherry -17%, Marburg entry inh inconclusive and Vaccinia Venus -23%.
For C[C@@H]1CC(=O)N(C)[C@H](c2ccccc2)[C@H]1S(=O)(=O)c1ccccc1 the results were HCMV antiviral -8.
O=C(NCc1ccccc1)C1=C[C@H](c2csc3ccccc23)C[C@H](OCCCCO)O1 was read as FMDV antiviral -6%, HCMV antiviral -95*, Vaccinia mCherry -24% and Vaccinia Venus inconclusive.
Screening Nc1c(Cl)cc(C=O)cc1Cl returned Vaccinia mCherry -10% and Vaccinia Venus -2%.
For COc1ccc(NC(=O)CC2C(=O)N(c3ccc(C)cc3)C(=O)N2Cc2ccc3c(c2)OCO3)cc1 (stereo not given) the results were LASV entry inh inconclusive, FMDV antiviral -22%, HCMV antiviral 20, Vaccinia mCherry inactive, Marburg entry inh -21%[46.1 µM] and Vaccinia Venus -3%.
Cc1cccnc1CN1CCN(C(=O)c2cc(COc3ccc4ncccc4c3)on2)CC1 was read as LASV entry inh inconclusive, FMDV antiviral 13µM*, HCMV antiviral -83*, Vaccinia mCherry inconclusive, Marburg entry inh inconclusive and Vaccinia Venus -26%.
c1ccc(-c2ccccc2OCCCCN2CCCCCC2)cc1 was read as FMDV antiviral -14%, HCMV antiviral -77*, Vaccinia mCherry -17% and Vaccinia Venus -26%.
Cc1nc2ncnn2c(N2CCCC(C(=O)Nc3ccc4c(c3)CCC4)C2)c1C (stereo not given) was read as LASV entry inh inconclusive, FMDV antiviral 25µM*, HCMV antiviral -101* and Marburg entry inh inconclusive.
Cc1cc(/C=N/NC(N)=S)c(C)n1-c1ccc(Cl)cc1 was read as LASV entry inh inconclusive, FMDV antiviral -12%, HCMV antiviral -21 and Marburg entry inh inconclusive.
Screening NC(=Nc1nc(-c2ccccn2)cc2ccccc12)c1ccccn1 returned LASV entry inh 0.56µM*, FMDV antiviral 0%, HCMV antiviral -101*, Vaccinia mCherry 0.32µM*, Marburg entry inh inconclusive and Vaccinia Venus inconclusive.
Screening COc1ccc2c(c1)cc1n2CCN2CCCN=C12 returned LASV entry inh inconclusive, FMDV antiviral -19%, HCMV antiviral -29, Vaccinia mCherry -10%, Marburg entry inh -7% and Vaccinia Venus 4%.
Screening Cc1cc(CN(C)C(=O)c2cc(COc3ccc4ncccc4c3)on2)on1 returned LASV entry inh inconclusive, FMDV antiviral inconclusive, HCMV antiviral -80*, Vaccinia mCherry -3%, Marburg entry inh inconclusive and Vaccinia Venus -14%.
NNC(=O)c1c[nH]c2ccc(OCc3ccccc3)cc12 was read as LASV entry inh -17%, FMDV antiviral 0%, HCMV antiviral -31, Vaccinia mCherry -24%, Marburg entry inh 9%[46.1 µM] and Vaccinia Venus -17%.
For CC(C)=CCN1CCN(Cc2ccc(C)s2)CC1CCO (stereo not given) the results were LASV entry inh inconclusive, FMDV antiviral -1%, HCMV antiviral -67*, Vaccinia mCherry -1%, Marburg entry inh -9% and Vaccinia Venus -16%.
Screening COc1ccc(/C=C/c2cnccn2)cc1OC returned Vaccinia mCherry 22% and Vaccinia Venus -13%.
CCCCNc1ccc2c(c1)OC[C@@H](Cc1ccccc1)NS2(=O)=O was read as HCMV antiviral 1.
CCN1CCN(Cc2ccc(NC(=O)c3cc(NC(=O)c4cncc(-c5cccs5)c4)cc(OC)c3)cc2C(F)(F)F)CC1 was read as FMDV antiviral -21%, HCMV antiviral -102*, Vaccinia mCherry inconclusive and Vaccinia Venus inconclusive.
For Cc1ccc(F)cc1NC(=O)c1ccc(Cn2nc(N3CCN(c4ccccc4)CC3)ccc2=O)o1 the results were LASV entry inh inconclusive, FMDV antiviral 35µM*, HCMV antiviral -73*, Vaccinia mCherry inconclusive and Vaccinia Venus inconclusive.
Screening CCCCc1ccc(C(=O)N/C(=C\c2ccc(C)cc2)C(=O)NC2CCCCC2)cc1 returned LASV entry inh 16%[46.1 µM], FMDV antiviral -1%, HCMV antiviral 10, Vaccinia mCherry -6% and Vaccinia Venus -8%.
`Cc1ccc(NC(=O)c2cccnc2)cc1S(=O)(=O)N1CCOCC1` gave LASV entry inh -3%, FMDV antiviral -16%, HCMV antiviral -19, Vaccinia mCherry inactive, Marburg entry inh 8% and Vaccinia Venus -5%.
Screening COc1ccc(S(=O)(=O)N2CCCN(CC(=O)Nc3ccc(OC)cc3OC)CC2)cc1 returned LASV entry inh -11%[46.1 µM], FMDV antiviral 0%, HCMV antiviral -21, Vaccinia mCherry -1%, Marburg entry inh 4%[46.1 µM] and Vaccinia Venus -1%.
